Measurements published in the supplement of paper PMC6555819.

Assays:
Experiment in all cases: PBM binding z-score (relative to random genomic background probes); higher = stronger binding; sequences stand for … in GC…GCGATTGACAGCGTAGAATGAAGG
[1] = system: FXR:RXRa (NR concentration 270 nM, RXRa partner concentration 90 nM)
In short: (§1)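 Antibodies against each partner of ligand-free nuclear receptor dimers (one per run) detected binding on custom Agilent 4×180K protein-binding microarrays after 1 h incubation. The double-stranded probes had 34-nt variable regions carrying direct-repeat seeds, single-nucleotide variants, half-site ablations and random human genomic background sequences. Binding z-scores, from regression-normalized fluorescence, use the random background probes as reference.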

[2] = system: LXRa:RXRa (NR concentration 270 nM, RXRa partner concentration 90 nM)
In short: as §1

[3] = system: LXRa homodimer (NR concentration 270 nM)
In short: as §1

[4] = system: LXRb:RXRa (NR concentration 270 nM, RXRa partner concentration 90 nM)
In short: as §1

[5] = system: LXRb homodimer (NR concentration 270 nM)
In short: as §1

[6] = system: PPARa:RXRa (NR concentration 270 nM, RXRa partner concentration 90 nM)
In short: as §1

[7] = system: PPARg:RXRa (NR concentration 180 nM, RXRa partner concentration 90 nM)
In short: as §1

[8] = system: PPARg:RXRa 270nM:90nM, anti-RXR (NR concentration 270 nM, RXRa partner concentration 90 nM)
In short: as §1

[9] = system: PPARg:RXRa 30nM:10nM, anti-RXR (NR concentration 30 nM, RXRa partner concentration 10 nM)
In short: as §1

[10] = system: PPARg:RXRa 90nM:30nM, anti-RXR (NR concentration 90 nM, RXRa partner concentration 30 nM)
In short: as §1

[11] = system: PPARg:RXRa DBDmut IVT, anti-RXR (DBD mutation: RXRa K156A/R161A, NR concentration 270 nM, RXRa partner concentration 90 nM)
In short: as §1

[12] = system: PPARg:RXRa IVT, anti-PPARg (NR concentration 270 nM, RXRa partner concentration 90 nM)
In short: as §1

[13] = system: PPARg DBDmut:RXRa IVT, anti-PPARg (DBD mutation: PPARg1 K132A/R137A, NR concentration 270 nM, RXRa partner concentration 90 nM)
In short: as §1

[14] = system: PPARg DBDmut IVT, anti-PPARg (DBD mutation: PPARg1 K132A/R137A, NR concentration 270 nM)
In short: as §1

[15] = system: PPARg homodimer (NR concentration 180 nM)
In short: as §1

[16] = system: PXR:RXRa (NR concentration 270 nM, RXRa partner concentration 90 nM)
In short: as §1

[17] = system: PXR homodimer (NR concentration 270 nM)
In short: as §1

[18] = system: RARa:RXR (NR concentration 270 nM, RXRa partner concentration 90 nM)
In short: as §1

[19] = system: RARa homodimer (NR concentration 270 nM)
In short: as §1

[20] = system: RARb:RXRa (NR concentration 270 nM, RXRa partner concentration 90 nM)
In short: as §1

Sequence | PBM binding z-score [1] | PBM binding z-score [2] | PBM binding z-score [3] | PBM binding z-score [4] | PBM binding z-score [5] | PBM binding z-score [6] | PBM binding z-score [7] | PBM binding z-score [8] | PBM binding z-score [9] | PBM binding z-score [10] | PBM binding z-score [11] | PBM binding z-score [12] | PBM binding z-score [13] | PBM binding z-score [14] | PBM binding z-score [15] | PBM binding z-score [16] | PBM binding z-score [17] | PBM binding z-score [18] | PBM binding z-score [19] | PBM binding z-score [20]
CGGCCAAGGTCAGCAGGTCAGTGAAAGCGACGTG | 5.72 | 3.58 | -0.0772 | 2.9 | -0.899 | 4.86 | 4.33 | 4.32 | 0.918 | 2.85 | 3.06 | 3.74 | -0.746 | -1.2 | 2.33 | 3.48 | 0.241 | 4.37 | 0.145 | 5.34
CAAACTAGGTCACGAAAGGTCATAGTCGAATGAC | 7.43 | 7.78 | 7.34 | 6.95 | 2.21 | 6.37 | 10.5 | 8.43 | 7.64 | 8.8 | 8.9 | 9.17 | 2.98 | 2.98 | 6.62 | 6.74 | 2.77 | 7.32 | 3.5 | 5.58
CCAGACAGGTGAAAGGTAACGCAGTCTGGTACGC | 0.748 | 0.83 | -0.423 | 0.898 | -0.326 | 3.57 | 5.87 | 6.19 | 4.19 | 6.4 | 2.46 | 3.24 | -0.31 | 0.017 | 1.67 | 0.869 | -0.124 | 2.01 | 0.457 | 1.47
TCAGTCAGGTGAAGGTAACTCAGGTACGCAGTCG | 1.03 | 1.75 | -0.167 | 0.908 | 0.224 | 1.1 | 0.838 | 2.17 | 3.25 | 2.69 | 2.31 | 1.88 | 0.527 | -0.686 | 0.571 | 0.5 | 0.129 | 0.701 | 0.00869 | 1.52
TCGAGCAGGTTACCAATGGGGCATTCAGCTTTCT | 0.00101 | 1.37 | -0.694 | 0.999 | -1 | 0.887 | -0.242 | 0.245 | 0.211 | 0.322 | 0.467 | 0.239 | -1.51 | -1.13 | -0.591 | 0.0251 | -0.765 | 0.475 | -1.05 | 1.07
ATCTCTAGGTAAGACTCGGTTCAGTGAAGAACGC | 0.472 | 0.583 | 0.614 | 0.263 | 1.07 | -0.0579 | -0.0197 | 0.126 | 0.0672 | 0.278 | 2.07 | 1.14 | 0.784 | 0.701 | 0.702 | 0.669 | 1.18 | 0.0867 | 1.5 | 0.192
TCATATAGGTAAACAGGTGAAGGTCCGTAAGTTA | 0.526 | 0.84 | 0.00797 | 0.841 | -0.136 | 2.21 | 2.67 | 3.2 | 4.31 | 3.46 | 4.86 | 4.7 | 1.09 | 0.987 | 1.53 | 0.741 | 0.241 | 0.898 | 0.337 | 0.842
TCATATAGGTACAGGTGAAAGTCGAACGATATGA | 0.652 | 0.533 | -0.0804 | 0.777 | -0.304 | 1.62 | 1.23 | 2.41 | 3.76 | 2.76 | 2.01 | 1.83 | 1.45 | 1.06 | 0.632 | 0.509 | -0.0466 | 0.718 | 0.84 | 0.896
CCTCGGACGACAACAGGAGGTCAGAGCTGCCAGA | 0.715 | 1.65 | 1.91 | 1.42 | 0.113 | 1.73 | 0.478 | -0.0139 | -0.511 | -0.34 | -0.649 | 0.0157 | -0.728 | -1.24 | 1.84 | 1.67 | 0.467 | 2.11 | 0.372 | 1.96
CCGACTGGGGCAGAAAGGTTACCATACCATCCGG | 0.35 | 0.432 | -0.092 | 0.947 | -1.04 | 2.03 | 1.69 | 2.6 | 0.687 | 2.03 | 1.62 | 2.01 | -0.897 | -0.652 | 1.04 | 0.796 | -0.416 | 1.49 | -0.549 | 1.74
TAGCCTAGGTCATGGGCCAGTATGCCACGCGAAC | 4.69 | 3.46 | 0.00314 | 2.02 | -0.474 | 4.18 | 4.02 | 3.65 | 0.999 | 2.81 | 1.9 | 3.62 | -0.369 | 0.218 | 1.49 | 1.42 | -0.923 | 2.53 | -0.739 | 3.93
ATCTTTAGGTAAAGTTCAGTGAAAGATCGATAGA | 0.994 | 1.72 | 1.25 | 1.18 | 0.781 | 1.87 | 2.25 | 3.13 | 1.43 | 2.95 | 1.08 | 1.4 | 0.514 | 1.26 | 0.959 | 2.02 | 1.36 | 1.27 | 0.483 | 2.65
CGAACTAGGTCAGAACAGGACAGTGTAGGATGAT | 1.59 | 0.807 | -0.126 | 0.58 | -0.539 | 3.33 | 5.09 | 4.48 | 1.85 | 3.29 | 7.44 | 7.53 | 3.18 | 2.19 | 1.06 | 0.998 | 0.228 | 0.95 | 0.229 | 3.07
GCTTACGGGTCAAAGGTTATAGCTTGAATAGAAT | 6.94 | 5.6 | 0.366 | 5.39 | 0.468 | 6.66 | 11.3 | 9.06 | 8.76 | 10.9 | 4.25 | 5.72 | 1.28 | 1.02 | 1.88 | 5.86 | 0.119 | 7.89 | 0.811 | 4.34
AGAATGAGGTTACGATCAGGGAAACAGAATACAT | 1.98 | 1.94 | -0.122 | 1.75 | -0.632 | 3.9 | 2.97 | 2.65 | 1.2 | 2.18 | 3.35 | 3.6 | 1.79 | 0.837 | 0.684 | 1.19 | 0.235 | 1.92 | 0.462 | 2.16
TAGCCTAGGTCATTGGGCCACTATAGTACGCATC | 4.39 | 3.9 | 1.1 | 3.05 | 0.679 | 3.99 | 4.65 | 4.12 | 1.41 | 3.18 | 3.5 | 4.5 | 0.0417 | -0.0772 | 0.995 | 1.63 | -0.211 | 2.14 | -0.101 | 3.49
GCTGCTAGGTCAGGGTGGTCAGCTAACGGGTACG | 1.3 | 1.02 | -0.198 | 0.35 | -0.645 | 2.03 | 1.63 | 1.95 | -0.181 | 1.09 | 2.9 | 2.83 | 0.0307 | -1.27 | 1.2 | 0.451 | -0.345 | 1.03 | 0.165 | 3.61
ATCTCTAGGTAAAAAGTTCAGTGAAAGAGAGGAC | 1.28 | 1.39 | 1.03 | 0.921 | 0.888 | 1.98 | 2.7 | 3.72 | 2.6 | 3.68 | 1.79 | 2.04 | 1.14 | 0.995 | 1.73 | 1.56 | 1.46 | 1.33 | 1.65 | 2.38
CCTAGTTGGTCGAGGTCACACACGCTATAGGTAC | 4.44 | 4.08 | 2.35 | 3.65 | 0.632 | 4.31 | 2.86 | 3.39 | 0.788 | 2.21 | 1.44 | 3.16 | 1.31 | -0.295 | 3.81 | 5.08 | 3.73 | 5.08 | 1.8 | 3.63
